Results on 16 compounds are retold here after PubChem BioAssay.

For some of these results: Potency and affinity values are given separately. The source made the active and inactive calls.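 How the source made its calls, unless noted: active means fluorescence ratio normalized to control raised more than 50% in primary screen plus both repeat runs; inactive means the rest.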

The test system of assay [1] is TRPC4 beta (transient receptor potential cation channel C4), mouse. Kind of assay: activators of mouse TRPC4 channel, confirmation, cell-based, Fluo4 calcium, HEK293 TRPC4beta/mu-opioid, duplicates, 10 µM (AID 2426). To be noted: Fluo4 calcium fluorescence, at 10 µM; hits give high values.
For assay [2], the system named is transient receptor potential cation channel C4 beta (TRPC4), mouse. Put plainly: activators of mouse TRPC4 channel, confirmation, cell-based, second round, Fluo4, HEK293 TRPC4beta/mu-opioid, 1 µM (AID 2461;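 active means primary screen active and over 50% activation in each of two duplicate runs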). To be noted: Fluo4 calcium fluorescence, at 1 µM; hits give high values.
For assay [3], the system named is TRPC4 (transient receptor potential cation channel C4 beta), mouse. Put plainly: positive allosteric modulators of mouse TRPC4, confirmation, cell-based, second round, Fluo-4, HEK293 TRPC4beta/mu-opioid, 1 µM (AID 2554;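 active means primary screen hit whose fluorescence ratio, in both repeats, exceeds the weak agonist control mean by 3 SD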). The conditions noted are these: DAMGO EC20, Fluo-4 calcium flux, at 1 µM; hits give high values. Background: Calcium flux is commonly read through the fluorescence of an indicator in the cells.

Assay [4] concerns TRPC4 beta (transient receptor potential cation channel C4), mouse. Kind of assay: positive allosteric modulators of mouse TRPC4, confirmation, cell-based, Fluo-4, HEK293 TRPC4beta/mu-opioid (AID 2555;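 active means primary screen hit whose calcium fluorescence ratio, in both repeats, exceeds the weak agonist control mean by 3 SD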). The conditions noted are these: DAMGO EC20, Fluo-4 calcium flux, at 10 µM; hits give high values.
Assay [5] deals with Short transient receptor potential channel 4 (Mus musculus) (UniProt Q9QUQ5). Kind of assay: inhibitors of mouse TRPC4 channel, confirmation, cell-based, Fluo4, HEK293 TRPC4beta/mu-opioid (AID 2636;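 active means calcium signal cut by more than 3 SD below the full-agonist control yet still positive, in both repeats and the earlier primary screen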). To be noted: DAMGO, Fluo4 calcium flux, at 10 µM; hits give high values.
Assay [6] has the same target. Put plainly: inhibitors of mouse TRPC4 channel, confirmation, cell-based, second round, Fluo4, HEK293 TRPC4beta/mu-opioid, 1 µM (AID 2637;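 active means calcium signal ratio cut to more than 3 SD under the fully stimulated control mean yet still positive, in both repeats and the primary screen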;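 on inhibition: percent of integrated ratio relative to wells lacking test compound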). The conditions noted are these: Fluo4 calcium flux, DAMGO, at 1 µM; hits give high values.
Assay [7] has the same target. Put plainly: mouse TRPC4 channel activators, dose response, cell-based, HEK293 TRPC4/mu-opioid, Fluo-4 calcium (AID 434937;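 active means primary screen activator hit with a dose response curve and TRPC4 channel activation at any tested dose; inactive means no activation, no dose response, or not a primary hit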).
Assay [8] has the same target. Kind of assay: TRPC4 positive allosteric modulators, dose response, cell-based, HEK293 TRPC4/mu-opioid, Fluo-4 calcium, EC20 DAMGO (AID 434941;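 active means earlier screen potentiator hit that boosts the TRPC4 ion channel at some dose, with a dose response; inactive means no potentiation, no dose response, or not a prior hit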;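 further: calcium entry triggered by an EC20 dose of DAMGO at the co-expressed mu-opioid receptor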).
For assay [9], the target named is Short transient receptor potential channel 6 (Mus musculus) (UniProt Q61143). Kind of assay: inhibition of mouse TRPC6 channel, confirmation, selectivity assay for TRPC4 inhibitor project, cell-based, HEK293, membrane potential dye, duplicate (AID 434948;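 active means active in primary screen and both duplicates, each dropping signal beyond three positive-control SD with fluorescence still positive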). The conditions noted are these: HEK293 TRPC6, membrane potential dye fluorescence, at 10 µM, stimulated with maximal-effect acetylcholine; hits give high values.

The target is the same in assay [10]. Kind of assay: activation of mouse TRPC6 channel, confirmation, selectivity assay for TRPC4 activator project, cell-based, HEK293, membrane potential dye, duplicate (AID 434950;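 active means membrane potential signal rise above negative control mean plus 3 SD in both duplicates, also active in the earlier TRPC4 screen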). The conditions noted are these: HEK293 TRPC6, membrane potential fluorescence, at 10 µM; hits give high values.
For assay [11] the target is unchanged. Kind of assay: TRPC6 potentiation by TRPC4 potentiator hits, confirmation, selectivity assay for TRPC4 potentiator project, HEK293 cells, membrane potential dye, duplicate (AID 434952;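 active means compound raising the membrane signal above positive-control mean plus 3 SD in both repeats, and a primary screen hit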). To be noted: HEK293 TRPC6, membrane potential dye fluorescence, at 10 µM, maximal acetylcholine added after compound; hits give high values.
In assay [12] the target is Short transient receptor potential channel 4 (Mus musculus) (UniProt Q9QUQ5). Put plainly: calcium flux activators in TRPC4/5HT1a cells, counter-screen for TRPC4 activator project, cell-based, second counter screen, HEK293 TRPC4/5HT1a, Fluo-4 (AID 434977;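 active means calcium signal rise above buffer-control mean plus 5 SD in both duplicates, and also a hit in the primary screen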). To be noted: Fluo-4 calcium flux, at 10 µM; hits give high values.
The nature of assay [13]: calcium flux inhibitors in TRPC4/5HT1a cells, confirmation, counter-screen for TRPC4 inhibitor project, cell-based, second counter screen, HEK293 TRPC4/5HT1a, Fluo-4 (AID 434978;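 active means primary screen active whose calcium signal fell more than 3 SD beyond the full-serotonin control mean in both duplicate plates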;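 on outcome: serotonin given first at submaximal then at maximal dose after compound preincubation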). The conditions noted are these: Fluo-4 calcium flux, at 10 µM, serotonin added to trigger calcium flux; hits give high values.
Assay [14] deals with TRPC4 (mouse), co-expressed with 5HT1a in HEK293. Put plainly: calcium flux potentiators in TRPC4/5HT1a cells, confirmation, counter-screen for TRPC4 potentiator project, cell-based, second counter screen, HEK293 TRPC4/5HT1a, Fluo-4 (AID 434979;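 active means signal rise over 3 SD above mean of control wells given weak agonist, in both repeats and first screen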). To be noted: Fluo-4 calcium flux, at 10 µM, serotonin added at its EC20 dose; hits give high values.
The nature of assay [15]: calcium flux activation in mu-opioid HEK293 cells, confirmation, counter-screen for TRPC4 activator project, cell-based, HEK293 mu-opioid receptor line (AID 449723;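 active means hit in primary screen, with calcium signal over 5 SD above buffer well mean in both duplicates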;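 further: counter screen cells carry the mu-opioid receptor alone and lack TRPC4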). To be noted: Fluo-4 calcium fluorescence, at 10 µM; hits give high values.
A short description of assay [16]: calcium flux enhancement in mu-opioid HEK293 cells, confirmation, counter-screen for TRPC4 allosteric potentiator project, cell-based, HEK293 mu-opioid receptor line (AID 449724;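 active means calcium signal rise more than 3 SD above the low-dose agonist control mean, in both duplicate plates and the primary screen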;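 further: HEK293 cells carrying mu-opioid receptor only with no TRPC4 channel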). The conditions noted are these: Fluo-4 calcium flux, at 10 µM, compound added before EC20 DAMGO stimulus; hits give high values.

Short transient receptor potential channel 4 (Mus musculus), sequence (Q9QUQ5 whole entry, looked up): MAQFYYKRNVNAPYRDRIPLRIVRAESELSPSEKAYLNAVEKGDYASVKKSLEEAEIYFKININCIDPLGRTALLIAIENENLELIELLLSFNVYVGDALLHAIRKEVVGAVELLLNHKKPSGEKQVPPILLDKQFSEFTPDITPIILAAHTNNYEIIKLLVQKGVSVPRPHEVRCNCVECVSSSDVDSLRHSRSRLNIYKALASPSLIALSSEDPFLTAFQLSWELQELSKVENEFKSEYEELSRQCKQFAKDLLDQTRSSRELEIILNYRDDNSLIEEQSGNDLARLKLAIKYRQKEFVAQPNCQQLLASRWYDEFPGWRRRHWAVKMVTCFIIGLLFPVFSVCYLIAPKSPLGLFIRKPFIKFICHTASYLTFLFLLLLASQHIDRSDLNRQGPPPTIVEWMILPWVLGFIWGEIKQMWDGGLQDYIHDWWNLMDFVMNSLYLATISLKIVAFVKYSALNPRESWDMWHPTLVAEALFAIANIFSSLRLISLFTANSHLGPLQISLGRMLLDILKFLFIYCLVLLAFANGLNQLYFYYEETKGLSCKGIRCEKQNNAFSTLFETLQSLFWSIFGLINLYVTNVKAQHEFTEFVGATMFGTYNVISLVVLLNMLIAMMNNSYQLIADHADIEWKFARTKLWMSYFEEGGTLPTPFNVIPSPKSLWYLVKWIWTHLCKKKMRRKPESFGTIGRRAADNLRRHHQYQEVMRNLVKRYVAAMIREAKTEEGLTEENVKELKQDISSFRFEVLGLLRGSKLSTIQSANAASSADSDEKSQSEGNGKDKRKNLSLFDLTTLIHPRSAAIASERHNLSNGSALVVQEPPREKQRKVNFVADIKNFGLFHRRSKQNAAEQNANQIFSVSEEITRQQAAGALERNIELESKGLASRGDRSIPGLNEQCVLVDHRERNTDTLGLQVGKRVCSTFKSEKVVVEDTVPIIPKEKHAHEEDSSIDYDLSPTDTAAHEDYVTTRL
Short transient receptor potential channel 6 (Mus musculus), sequence (Q61143 whole entry, looked up): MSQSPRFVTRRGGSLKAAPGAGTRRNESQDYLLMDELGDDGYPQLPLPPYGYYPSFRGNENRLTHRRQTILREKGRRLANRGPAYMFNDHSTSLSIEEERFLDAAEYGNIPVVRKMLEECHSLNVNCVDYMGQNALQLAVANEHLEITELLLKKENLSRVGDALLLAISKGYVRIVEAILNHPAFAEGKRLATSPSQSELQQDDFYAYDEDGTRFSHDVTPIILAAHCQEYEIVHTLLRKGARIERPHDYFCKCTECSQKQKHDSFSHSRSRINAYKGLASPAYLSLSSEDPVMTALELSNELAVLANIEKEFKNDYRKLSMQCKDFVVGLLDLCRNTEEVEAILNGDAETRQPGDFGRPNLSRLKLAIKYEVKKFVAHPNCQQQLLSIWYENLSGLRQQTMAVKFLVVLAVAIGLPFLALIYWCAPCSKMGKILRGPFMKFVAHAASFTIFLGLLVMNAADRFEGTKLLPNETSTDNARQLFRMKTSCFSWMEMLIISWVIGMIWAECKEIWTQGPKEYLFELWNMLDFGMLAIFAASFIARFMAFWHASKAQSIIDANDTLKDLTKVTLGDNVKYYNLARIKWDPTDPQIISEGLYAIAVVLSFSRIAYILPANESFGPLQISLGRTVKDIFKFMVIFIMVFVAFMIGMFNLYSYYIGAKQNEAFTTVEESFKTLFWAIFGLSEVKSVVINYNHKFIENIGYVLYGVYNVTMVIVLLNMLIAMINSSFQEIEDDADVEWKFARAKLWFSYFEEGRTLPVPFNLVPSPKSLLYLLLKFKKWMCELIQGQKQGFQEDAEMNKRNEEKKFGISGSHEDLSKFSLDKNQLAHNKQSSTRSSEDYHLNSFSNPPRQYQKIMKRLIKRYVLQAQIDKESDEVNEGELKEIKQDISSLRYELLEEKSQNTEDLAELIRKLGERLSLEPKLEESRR

On to `COc1cccc(N2CC(O)=C(c3nc4ccccc4c(=O)[nH]3)C2=N)c1`, for which the outcome in assay [1], in [2], in assay [3], in [4], in assay [7] and in [8] was inactive. For the same compound, the outcome in assay [9], in [10], in assay [11], in assay [12], in assay [14] and in assay [15] was inactive. The outcome in assay [16] was inactive. Besides, the results for the inhibition in [5], in [6] and in assay [13] were 74% (active), 47% (active) and 37.5% (active), respectively.

`O=C(Nc1ccccc1N1CCN(C(=O)c2ccc(Cl)cc2)CC1)c1cccc([N+](=O)[O-])c1`: the outcome in assay [1], in [2], in [3], in [4], in [7] and in assay [8] was inactive. In addition, the compound was classed as inactive in assay [9], in assay [10], in assay [11], in [12], in [14] and in assay [15]. The outcome in assay [16] was inactive. In addition, the figures for the inhibition in [5], in assay [6] and in assay [13] were 81% (active), 52% (active) and 36.6% (active), respectively.

`NS(=O)(=O)c1ccc(CCNCc2ccccc2OCc2ccc(F)cc2)cc1`: the outcome in assay [1], in assay [2], in assay [3], in assay [4], in [7] and in assay [8] was inactive. In addition, the compound was classed as inactive in [9], in [10], in assay [11], in assay [12], in [14] and in assay [15]. In addition, the outcome in assay [16] was inactive. In addition, the inhibition in [5] was 91% (active); in [6] it was 55% (active); in [13], 24.6% (active).

With `COc1ccc(Cl)cc1N/C(N)=N/c1nc(C)cc(C)n1`, the result in [1], in assay [2], in [3], in assay [4], in assay [7] and in assay [8] was inactive. Besides, the compound was classed as inactive in assay [10], in assay [11], in assay [12], in assay [14], in assay [15] and in assay [16]. The inhibition in [5] is 94% (active); in assay [6], 53% (active); in assay [9], 58% (active); in assay [13], 15.3% (active).

For `O=[N+]([O-])c1cccc(-c2nnc(C3CC3)o2)c1`, the result in [1], in assay [2], in assay [3], in [4], in [7] and in assay [8] was inactive. For the same compound, the outcome in [9], in assay [10], in assay [11], in assay [12], in assay [13] and in assay [14] was inactive. Also, the outcome in assay [15] and in [16] was inactive. The inhibition in [5] is 68% (active); in assay [6], 38% (active).

`CCOC(=O)C1(Cc2ccccc2)CCN(CC2CC=CCC2)CC1` (stereo unspecified): the result in [1], in assay [2], in assay [3], in assay [4], in assay [6] and in assay [7] was inactive. The outcome in [8], in [9], in [10], in [11], in assay [12] and in assay [13] was inactive. Besides, the result in assay [14], in assay [15] and in assay [16] was inactive. Besides, the inhibition in [5] was 93% (active).

As for `N#Cc1c(N)sc2c1CCCCCC2`, the outcome in assay [1], in [2], in assay [3], in assay [4], in assay [7] and in [8] was inactive. For the same compound, the result in assay [9], in [10], in assay [11], in assay [12], in assay [14] and in assay [15] was inactive. Also, the result in assay [16] was inactive. Besides, the inhibition is 94% (active) in [5], 44% (active) in assay [6] and 32.3% (active) in [13].

Turning to `COc1ccc(Br)cc1CNC(C)c1ccccc1` (stereo unspecified), the result in assay [1], in [2], in [3], in [4], in assay [6] and in assay [7] was inactive. The result in [8], in assay [10], in assay [11], in [12], in assay [14] and in assay [15] was inactive. Moreover, the outcome in assay [16] was inactive. Besides, the inhibition is 55% (active) in [5], 49.5% (active) in [9] and 23.6% (active) in assay [13].

For the compound `COc1ccccc1N(C(=O)c1snc(C(N)=O)c1N)C(C(=O)NCc1ccccc1)c1ccc(C)o1` (stereo unspecified), the result in [1], in assay [2], in assay [3], in [4], in assay [5] and in [7] was inactive. The result in [8], in [9], in assay [10], in assay [11], in assay [12] and in [14] was inactive. For the same compound, the result in [15] and in assay [16] was inactive. Also, the inhibition in [6] is 49% (active); in [13], 25.3% (active).

For `CNc1nc(SCc2ccccc2Cl)nc2c1CCCC2`, the outcome in assay [1], in assay [2], in [3], in assay [4], in [6] and in assay [7] was inactive. The outcome in assay [8], in [9], in [10], in assay [11], in assay [12] and in [14] was inactive. The outcome in assay [15] and in assay [16] was inactive. The values for the inhibition in assay [5] and in assay [13] were 90% (active) and 13.9% (active), respectively.

Take `O=C(CSc1nnc(-c2ccc(Cl)cc2Cl)n1C1CCCCC1)N1CCCC1`: the outcome in [1], in assay [2], in assay [3], in assay [4], in assay [5] and in assay [7] was inactive. In addition, the result in assay [8], in [9], in assay [10], in assay [11], in assay [12] and in assay [13] was inactive. Further, the result in assay [14], in assay [15] and in assay [16] was inactive. Moreover, the inhibition in assay [6] is 48% (active).

`COc1ccccc1CNCC(c1ccccc1)c1ccccc1`: the result in assay [1], in assay [2], in assay [3], in assay [4], in [6] and in [7] was inactive. For the same compound, the result in assay [8], in [10], in [11], in assay [12], in [14] and in [15] was inactive. For the same compound, in [16], the result was inactive. Also, the inhibition is 60% (active) in assay [5], 55% (active) in assay [9] and 44.3% (active) in assay [13].

For the compound `O=C(CCc1ccccc1)Nc1ccnn1C1CCN(C/C=C/c2ccccc2)CC1`, the result in assay [1], in [2], in assay [3], in [4], in [5] and in [6] was inactive. In addition, the outcome in assay [7], in [8], in [9], in assay [10], in assay [11] and in assay [12] was inactive. Moreover, the result in assay [14], in assay [15] and in assay [16] was inactive. The inhibition in assay [13] is 17.3% (active).

Take `O=C(O)c1ccc(CSc2nc(-c3ccc(Cl)cc3)cc(C(F)(F)F)n2)cc1`: the result in assay [1], in [2], in assay [3], in assay [4], in assay [6] and in assay [7] was inactive. The result in [8], in assay [9], in assay [10], in [11], in assay [12] and in [14] was inactive. The outcome in assay [15] and in assay [16] was inactive. In addition, the inhibition in assay [5] is 77% (active); in [13], 19.2% (active).

In the case of `COc1ccc(-n2c3c(cc(C(=O)NCc4ccco4)c2=O)C(=O)CC(C)(C)C3)cc1`, the outcome in assay [1], in assay [2], in assay [3], in assay [4], in assay [6] and in assay [7] was inactive. For the same compound, the result in assay [8], in assay [9], in assay [10], in [11], in assay [12] and in [13] was inactive. The result in assay [14], in assay [15] and in [16] was inactive. In addition, the inhibition in assay [5] is 53% (active).

As to `Clc1ccc(COc2ccccc2CNCc2cccnc2)cc1`, the result in assay [1], in assay [2], in assay [3], in assay [4], in assay [6] and in assay [7] was inactive. For the same compound, the outcome in assay [8], in assay [9], in [10], in assay [11], in [12] and in assay [14] was inactive. For the same compound, the result in assay [15] and in assay [16] was inactive. Further, the values for the inhibition in assay [5] and in assay [13] were 94% (active) and 27.8% (active), respectively.

In general, inhibition refers to how much of the control response was suppressed.
